High-throughput results (PubChem BioAssay)
Pf growth 48h: Primary qHTS for delayed death inhibitors of the malarial parasite plastid, 48 hour incubation | P. falciparum luciferase growth in erythrocytes, 48 h | hit rate 5.9% among 310,000 | Potency, µM (titrated, usually from 28.7 µM), actives largely listed as inhibitors
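Parasite viability was followed by luminescence of a genomically integrated firefly luciferase. Cultures held 0.1% parasitemia at 2% hematocrit (final), incubated under 5% CO2 at 37 C.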
SARS PLP yeast: qHTS of Yeast-based Assay for SARS-CoV PLP; S. cerevisiae expressing SARS-CoV PLpro, growth rescue; Potency, µM (top dose mostly 32.9 µM), actives largely listed as activators; hit rate 0.19% among 330,000; AID 485353, 2010; calls by dose curve; note: nearly all actives have a fitted effect of over 55% in size
Pf growth 96h: Primary qHTS for delayed death inhibitors of the malarial parasite plastid, 96 hour incubation | P. falciparum luciferase reporter growth, 96 h | hit rate 6.9% among 320,000 | Potency, µM (series often up to 28.7 µM), most hits filed as inhibitors
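Compounds incubated with erythrocytes infected by luciferase-expressing P. falciparum (2% hematocrit, 0.05% parasitemia final) for 96 hours, 37 C in 5% CO2. Growth inhibition scored as decreased luciferase luminescence.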
NS1 inh: qHTS Assay for Inhibitors of Influenza NS1 Protein Function; Potency, µM (titrated, usually from 46.1 µM); AID 2326, 2010; hit rate 0.4% among 270,000; calls by dose curve; note: actives are rising curves; nearly all actives have a fitted effect of over 50% in size
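In this qHTS, NS1 from influenza A is expressed in budding yeast, where it slows growth. Cells are switched from glucose to 2% galactose medium (pH 6.0, -URA), treated with compound, and growth recovery is read at OD600.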
HCV inhibitor: qHTS Assay for Inhibitors of Hepatitis C Virus (HCV). Huh7.5.1 HCVcc-Cre infection, luciferase reporter, 44 h. Potency, µM (highest dose often 41.8 µM), hits mostly inhibitors. hit rate 3.4% among 340,000. AID 651820, 2012
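Luciferase read-out (15 sec integration) after a 15 min room-temperature substrate step quantifies HCVcc-Cre infection. Cells, 1,000 per well, had compound added 4 h post-plating, then virus at ~0.5 moi, and were cultured 44 h.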
AMA1 RON2 block: qHTS for Inhibitors of AMA1-RON; Towards Development of Antimalarial Drug Lead: Primary Screen. AlphaScreen AMA1-biotinylated RON2 peptide binding. Potency, µM (series often up to 58.2 µM), actives largely listed as inhibitors. hit rate 0.2% among 360,000. AID 720542, 2013. Plasmodium falciparum AMA1 (3D7) - RON2 peptide interaction; note: nearly all actives have a fitted effect of over 45% in size
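AMA1 (3D7) with his tag at 25 nM final met compounds first, then biotinylated RON2 peptide at 25 nM; detection used donor plus acceptor beads, 10 µg/mL apiece, read by AlphaScreen after 30 min at room temperature.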
A number is an active result; i = inactive; ? = inconclusive; nt = no result given; [ ] = another dose, or the depositor's remark. Shown are actives, neighbours in structure and some others; about 12% of the full set was active somewhere. Unless noted, calls come from the whole dose curve; as a rule, active = well fitted curve in the direction sought with a large enough effect; inconclusive = small, poorly fitted or top-dose-only effect, or another doubt; inactive = no such curve, though single readings can be large; an effect the other way counts as inactive or inconclusive.

SMILES	Pf growth 48h	SARS PLP yeast	Pf growth 96h	NS1 inh	HCV inhibitor	AMA1 RON2 block
CCCCN(CC)CCNC(=O)c1cc2c(=O)n(CC)c3ccccc3c2s1	?	i	i	i	2.51µM	i
Cc1ccccc1N=Nc1c(N)n[nH]c1N	i	i	2.9µM	i	i	i
CCOC(=O)N1CCN(C(=O)CNC(=O)c2nn(-c3ccc(OC)cc3OC)c(=O)c3ccccc23)CC1	?	i	1µM	i	i	i
COc1ccc(CC(=O)OC(C)C(=O)NC2CCCCC2C)cc1 (stereo unspecified)	?	i	i	nt	i	i
NC(=O)C1C(=O)c2ccccc2C1(C[N+](=O)[O-])c1ccccc1 (stereo unspecified)	nt	nt	nt	nt	i	i
NS(=O)(=O)c1ccc(N/N=C/c2ccncc2)cc1	6.6µM	i	?	i	i	i
Cc1ccccc1CN(C)C(=O)c1ccc2ccccc2n1	i	i	i	i	i	i
CCN(CC)CCNC(=O)C1(O)c2cc(Br)ccc2NC(=O)N1c1ccccc1 (stereo unspecified)	i[0.00184 µM]	i	2.6µM	i	i	i
C#C[C@]1(O)CC[C@H]2[C@@H]3CCC4=CCCC[C@@H]4[C@H]3C(=C)C[C@@]21CC	?	nt	9.5µM	nt	nt	nt
CCn1c(SCC(=O)c2ccccc2)nnc1-c1ccoc1C	i	i	i	i	i	i
Cc1sc2ncnc(SCC(=O)N3CCOCC3)c2c1C	i	i	i	nt	i	i
CCOc1ccc(NS(=O)(=O)c2cc(NC(=O)c3ccc(C)cc3)ccc2Cl)cc1	?	i	?	i	7.94µM	i
COc1ccc([C@@H]2CC=C(C(=O)O)[C@H](c3ccc(Cl)cc3)N2S(=O)(=O)c2ccc(C)cc2)cc1OC	?	i	13µM	nt	i	i
Cc1cnc(C(=O)OC(C(=O)Nc2cc(C(F)(F)F)ccc2Cl)c2ccccc2)cn1 (stereo unspecified)	15µM	i	10µM	i	i	i
CC(NC(=O)c1ccncc1)C(c1cccs1)N1CCOCC1 (stereo unspecified)	i	i	i	i	i	i
COc1ccc(NC(=S)N2CCC(NC(=O)c3ccco3)CC2)cc1	i	i	i	i	i	i
CCOC(=O)c1ccc(NC(=O)CN(c2ccc(C)cc2)S(=O)(=O)c2c(C)nn(C)c2C)cc1	10.4µM	i	nt	i	i	i
O=C(COC(=O)c1cc([N+](=O)[O-])ccc1N1CCOCC1)c1ccccc1Cl	i	i	i	i	?	i
CCN(CC)S(=O)(=O)c1cc(NC(=O)C(C)OC(=O)c2[nH]c(C)c(C(C)=O)c2C)ccc1C (stereo unspecified)	3.7µM	i	?	i	?	i
CN1CCN(NC(=O)/C=C/c2cccc(Cl)c2)CC1	i	i	i	i	i	i
CCOc1ccc(NC(=O)CSc2nnc(C3CC3)n2N)cc1	i	i	i	i	i	i
O=C(CCc1ccccc1)NC(=S)Nc1cc(C(F)(F)F)ccc1N1CCOCC1	?	i	8.3µM	i	i	i
COc1ccc(C(=O)Nc2ccc(C)c(S(=O)(=O)N3CCCCCC3)c2)cc1	?	i	i	nt	32µM	i
Cc1cc(C)cc(-n2ncc3c2CCCC3NC(=O)CN2CCCCC2=O)c1 (stereo unspecified)	nt	nt	nt	nt	i	i
Cn1c(SCC(=O)N(C2CCCCC2)C2CCCCC2)nnc1-c1cccs1	11.7µM	i	nt	i[9.22 µM]	i	i
SMILES	Pf growth 48h	SARS PLP yeast	Pf growth 96h	NS1 inh	HCV inhibitor	AMA1 RON2 block
O=S(=O)(c1ccc(Cl)nc1)N1CCN(Cc2ccc3c(c2)OCO3)CC1	i	i	nt	i	i	i
CCCOc1ccc(C2=CSC3=NCCN23)cc1[N+](=O)[O-]	i[0.00184 µM]	i	i	i	?	i
COc1ccc(S(=O)(=O)N2CCCCC2)cc1C(=O)N1CCCCCC1	nt	nt	nt	nt	i	i
CCS(=O)(=O)N1Cc2ccccc2CC1C(=O)N(C)Cc1ccc(OC)c(F)c1 (stereo unspecified)	i	i	?	i	i	i
Nc1nnc(SCC(=O)NC2CCCCC2)n1-c1ccccc1	i	i	8.3µM	i	i	i
O=C1c2ccccc2C(O)N1Cc1ccc2c(c1)OCO2 (stereo unspecified)	nt	i	i	i	i	i
COc1ccc(NC(=O)c2cccnc2)c(OC)c1	nt	i	14.7µM	i	i	i
CCN(CC)S(=O)(=O)c1cc(NC(=O)[C@@H](NC(N)=O)C(C)C)ccc1C	i	i	i	nt	i	i
CCCCCOC(=O)NC1CCS(=O)(=O)C1 (stereo unspecified)	i	i	i	nt	i	i
Nc1ccc(C(=O)NCCCSc2ccccc2)cc1[N+](=O)[O-]	i	i	?	i	i	i
Cc1ccc(C(=O)Nc2ccc(S(=O)(=O)NC3=NCCCCC3)cc2)cc1S(=O)(=O)N1CCOCC1	2.3µM	i	13µM	nt	i	i
CC(=O)Nc1cc[n+](CC(=O)c2ccc(Cl)cc2)cc1	?	i	9.3µM	i	?	i
Cc1ccc(Nc2ccc(S(=O)(=O)N3CCOCC3)cc2[N+](=O)[O-])cc1C	i	?	?	i	18µM	?
CCOC(=O)C1(CCc2ccccc2)CCN(Cc2ccc(OC)cc2)CC1	?	i	?	i	i	i
Cc1c(C(=O)N/N=C/c2ccncc2)nnn1-c1nonc1N	i	i	i	nt	i	i
C1CCc2c(nnc3c2-c2nonc2CC3)C1	i	i	2.1µM	i	i	i
C#CCOCCOCCOCCNc1nc(N2CCN(C(=O)CCCCCCCCCCNC(=O)[C@@H](CCC(=O)O)n3cc(CCCCCN)nn3)CC2)nc(N2CCN(C(=O)CCCCCCCCCCNC(=O)[C@@H](CCC(=O)O)n3cc(CCCCCN)nn3)CC2)n1	2.94µM	i	?	nt	i	i
O=C(/C=C/c1ccccc1)Nc1ccc(Cl)cn1	i	i	i	i	?	i
O=C1NC(=O)C(=Cc2ccc3c(c2)OCO3)C(=O)N1	i	i	9.3µM	nt	nt	nt
COc1cc(C(=O)N2CCC(NC(=O)C(Cc3ccc(C)cc3)NC(C)=O)CC2)cc(OC)c1OC (stereo unspecified)	i	i	5.9µM	i	i	i
COCC1CCN(C(=O)c2ccc3oc(CCc4ccccc4)nc3c2)C1 (stereo unspecified)	nt	nt	nt	nt	nt	i
O=C(Nc1ccnn1C1CCN(C(=O)c2cccc(C(F)(F)F)c2)CC1)C1CC1	i	i	?	i	i	i
COc1cccc(CN(c2ccccc2C(=O)O)S(=O)(=O)c2ccc(C)cc2)c1	nt	nt	nt	nt	i	i
O=C1c2ccccc2C(=O)N1CCCCSc1nnc2ccccn12	13µM	i	?	i	i	i
